# Experimental data taken from ChEMBL document CHEMBL1961873, “Compounds: GSK PKIS; Assays: Nanosyn kinase panel” (2012).
# Key:
# [1] = biological target: Sphingosine kinase 1 (Homo sapiens) (UniProt Q9NYA1); conditions: at 1 µM;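 further: mean SPHK1 inhibition value reported from the GSK PKIS kinase panel screen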
# [2] = biological target: T1, Sphingosine kinase 2 (Homo sapiens) (UniProt Q9NRA0); conditions: at 0.1 µM
# T1 sequence (whole entry): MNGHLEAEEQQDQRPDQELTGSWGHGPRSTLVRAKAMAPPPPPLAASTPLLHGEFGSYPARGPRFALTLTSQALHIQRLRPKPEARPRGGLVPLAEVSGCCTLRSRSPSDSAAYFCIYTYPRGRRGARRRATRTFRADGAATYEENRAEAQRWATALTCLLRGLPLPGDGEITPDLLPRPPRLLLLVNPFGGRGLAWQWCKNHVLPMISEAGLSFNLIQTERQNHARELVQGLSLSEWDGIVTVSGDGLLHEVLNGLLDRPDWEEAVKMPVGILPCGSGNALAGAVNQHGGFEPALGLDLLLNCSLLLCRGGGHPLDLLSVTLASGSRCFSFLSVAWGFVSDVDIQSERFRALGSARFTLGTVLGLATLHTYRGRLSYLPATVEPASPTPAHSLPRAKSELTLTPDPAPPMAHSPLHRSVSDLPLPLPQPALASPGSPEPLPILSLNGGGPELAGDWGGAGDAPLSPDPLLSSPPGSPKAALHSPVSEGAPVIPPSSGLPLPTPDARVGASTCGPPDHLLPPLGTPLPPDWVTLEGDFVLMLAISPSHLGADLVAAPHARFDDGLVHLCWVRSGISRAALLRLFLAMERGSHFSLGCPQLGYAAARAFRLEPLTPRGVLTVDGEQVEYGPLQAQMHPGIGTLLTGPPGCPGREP
# [3] = biological target: T1, Sphingosine kinase 2 (Homo sapiens); conditions: at 1 µM
# [4] = biological target: Casein kinase II subunit alpha (Homo sapiens) (UniProt P68400); conditions: at 0.1 µM
# [5] = biological target: Casein kinase II subunit alpha (Homo sapiens) (UniProt P68400); conditions: at 1 µM
# [6] = biological target: T2, Inhibitor of nuclear factor kappa-B kinase subunit alpha (Homo sapiens) (UniProt O15111); conditions: at 0.1 µM
# T2 sequence (whole entry): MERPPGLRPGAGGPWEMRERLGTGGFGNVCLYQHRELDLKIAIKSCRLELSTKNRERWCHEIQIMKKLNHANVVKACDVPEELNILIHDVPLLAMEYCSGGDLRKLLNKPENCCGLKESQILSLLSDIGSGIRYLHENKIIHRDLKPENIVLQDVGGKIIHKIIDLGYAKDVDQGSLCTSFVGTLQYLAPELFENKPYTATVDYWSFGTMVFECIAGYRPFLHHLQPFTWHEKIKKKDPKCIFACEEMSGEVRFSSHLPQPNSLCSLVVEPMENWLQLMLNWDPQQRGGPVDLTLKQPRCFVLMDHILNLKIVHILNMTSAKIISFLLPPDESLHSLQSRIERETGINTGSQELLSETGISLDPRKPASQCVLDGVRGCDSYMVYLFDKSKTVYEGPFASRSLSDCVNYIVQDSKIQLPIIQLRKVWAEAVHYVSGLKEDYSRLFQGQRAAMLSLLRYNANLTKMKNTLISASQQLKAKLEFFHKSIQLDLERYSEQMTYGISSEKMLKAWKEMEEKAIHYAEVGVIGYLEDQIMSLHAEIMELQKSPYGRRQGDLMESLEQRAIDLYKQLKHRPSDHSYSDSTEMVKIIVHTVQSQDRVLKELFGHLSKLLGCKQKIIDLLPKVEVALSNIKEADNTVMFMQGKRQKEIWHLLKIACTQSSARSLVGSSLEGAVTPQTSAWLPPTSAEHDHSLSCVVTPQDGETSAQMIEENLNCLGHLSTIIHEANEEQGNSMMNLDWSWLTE
# [7] = biological target: T2, Inhibitor of nuclear factor kappa-B kinase subunit alpha (Homo sapiens); conditions: at 1 µM
# [8] = biological target: T3, Inhibitor of nuclear factor kappa-B kinase subunit beta (Homo sapiens) (UniProt O14920); conditions: at 0.1 µM
# T3 sequence (whole entry): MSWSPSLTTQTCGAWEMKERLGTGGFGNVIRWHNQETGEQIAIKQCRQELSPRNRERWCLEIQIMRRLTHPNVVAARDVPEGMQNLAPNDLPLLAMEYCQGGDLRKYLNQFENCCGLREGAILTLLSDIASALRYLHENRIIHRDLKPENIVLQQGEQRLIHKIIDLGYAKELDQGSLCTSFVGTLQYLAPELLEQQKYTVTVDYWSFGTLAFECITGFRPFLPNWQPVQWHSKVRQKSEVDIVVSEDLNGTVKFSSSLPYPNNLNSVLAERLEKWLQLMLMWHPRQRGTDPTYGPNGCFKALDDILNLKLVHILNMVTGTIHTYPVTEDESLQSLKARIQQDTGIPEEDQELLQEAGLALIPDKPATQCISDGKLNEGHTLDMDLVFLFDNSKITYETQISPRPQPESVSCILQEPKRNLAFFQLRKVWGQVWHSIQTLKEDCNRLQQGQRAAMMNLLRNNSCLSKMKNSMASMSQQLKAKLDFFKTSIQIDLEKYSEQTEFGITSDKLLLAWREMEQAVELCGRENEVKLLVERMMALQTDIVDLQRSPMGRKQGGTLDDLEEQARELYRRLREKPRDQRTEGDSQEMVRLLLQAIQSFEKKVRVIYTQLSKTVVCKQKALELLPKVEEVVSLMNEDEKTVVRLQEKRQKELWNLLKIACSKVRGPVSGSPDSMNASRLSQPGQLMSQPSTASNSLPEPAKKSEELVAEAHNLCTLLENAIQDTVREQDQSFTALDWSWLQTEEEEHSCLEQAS
# [9] = biological target: T3, Inhibitor of nuclear factor kappa-B kinase subunit beta (Homo sapiens); conditions: at 1 µM
# [10] = biological target: T4, Inhibitor of nuclear factor kappa-B kinase subunit epsilon (Homo sapiens) (UniProt Q14164); conditions: at 0.1 µM
# T4 sequence (whole entry): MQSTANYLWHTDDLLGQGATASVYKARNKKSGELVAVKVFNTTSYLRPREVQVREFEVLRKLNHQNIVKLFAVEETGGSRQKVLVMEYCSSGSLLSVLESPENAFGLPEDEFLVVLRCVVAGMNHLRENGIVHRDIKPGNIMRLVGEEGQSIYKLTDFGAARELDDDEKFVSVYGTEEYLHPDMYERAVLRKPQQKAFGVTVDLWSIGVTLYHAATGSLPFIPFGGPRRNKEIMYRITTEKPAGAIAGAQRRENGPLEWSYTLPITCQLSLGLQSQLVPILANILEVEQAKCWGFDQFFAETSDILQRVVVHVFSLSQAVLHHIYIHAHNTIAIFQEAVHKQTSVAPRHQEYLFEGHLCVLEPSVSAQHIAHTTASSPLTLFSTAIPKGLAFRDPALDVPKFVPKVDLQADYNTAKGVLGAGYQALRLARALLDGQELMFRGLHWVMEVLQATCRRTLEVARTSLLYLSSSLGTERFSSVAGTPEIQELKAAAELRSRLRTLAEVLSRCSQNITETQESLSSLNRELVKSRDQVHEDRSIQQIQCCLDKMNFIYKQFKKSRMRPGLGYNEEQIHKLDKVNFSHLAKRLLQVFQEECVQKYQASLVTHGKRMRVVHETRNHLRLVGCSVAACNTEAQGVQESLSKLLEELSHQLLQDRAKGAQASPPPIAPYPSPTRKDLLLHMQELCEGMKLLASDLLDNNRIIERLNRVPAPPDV
# [11] = biological target: T4, Inhibitor of nuclear factor kappa-B kinase subunit epsilon (Homo sapiens); conditions: at 1 µM
# [12] = biological target: T5, Serine/threonine-protein kinase Nek1 (Homo sapiens) (UniProt Q96PY6); conditions: at 0.1 µM
# T5 sequence (whole entry): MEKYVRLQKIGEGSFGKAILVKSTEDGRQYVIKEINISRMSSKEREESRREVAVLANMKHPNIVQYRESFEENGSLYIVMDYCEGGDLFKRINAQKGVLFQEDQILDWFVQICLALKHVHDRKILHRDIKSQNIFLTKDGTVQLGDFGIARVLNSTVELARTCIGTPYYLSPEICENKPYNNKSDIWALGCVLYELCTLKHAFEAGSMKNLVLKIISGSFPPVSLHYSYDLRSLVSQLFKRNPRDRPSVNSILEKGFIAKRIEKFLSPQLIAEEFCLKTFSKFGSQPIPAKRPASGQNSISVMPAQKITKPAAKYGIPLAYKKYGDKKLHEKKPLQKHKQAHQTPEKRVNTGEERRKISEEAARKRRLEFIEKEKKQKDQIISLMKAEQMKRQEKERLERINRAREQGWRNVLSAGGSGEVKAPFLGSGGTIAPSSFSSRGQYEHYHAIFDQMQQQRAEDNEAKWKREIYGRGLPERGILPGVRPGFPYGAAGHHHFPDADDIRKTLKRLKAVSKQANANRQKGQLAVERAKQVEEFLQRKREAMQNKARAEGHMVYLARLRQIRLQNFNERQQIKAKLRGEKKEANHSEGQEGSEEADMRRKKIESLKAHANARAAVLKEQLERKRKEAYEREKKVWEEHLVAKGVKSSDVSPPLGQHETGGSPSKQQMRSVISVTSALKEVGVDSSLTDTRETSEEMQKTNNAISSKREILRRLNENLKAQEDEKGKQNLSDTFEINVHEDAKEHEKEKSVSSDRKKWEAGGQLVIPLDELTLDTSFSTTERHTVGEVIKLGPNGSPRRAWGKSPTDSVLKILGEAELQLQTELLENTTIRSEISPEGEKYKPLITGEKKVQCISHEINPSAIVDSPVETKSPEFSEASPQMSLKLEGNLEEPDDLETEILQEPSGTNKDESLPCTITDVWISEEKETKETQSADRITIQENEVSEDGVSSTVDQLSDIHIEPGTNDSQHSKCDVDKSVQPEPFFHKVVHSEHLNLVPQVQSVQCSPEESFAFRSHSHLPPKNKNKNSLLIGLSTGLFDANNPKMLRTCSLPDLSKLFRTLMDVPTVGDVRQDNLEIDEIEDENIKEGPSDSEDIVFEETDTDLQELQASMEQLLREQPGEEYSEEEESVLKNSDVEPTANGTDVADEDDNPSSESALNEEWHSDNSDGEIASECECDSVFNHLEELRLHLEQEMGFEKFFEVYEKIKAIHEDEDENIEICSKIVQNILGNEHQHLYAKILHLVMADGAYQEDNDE
# [13] = biological target: T5, Serine/threonine-protein kinase Nek1 (Homo sapiens); conditions: at 1 µM
# [14] = biological target: T6, Serine/threonine-protein kinase Nek2 (Homo sapiens) (UniProt P51955); conditions: at 0.1 µM
# T6 sequence (whole entry): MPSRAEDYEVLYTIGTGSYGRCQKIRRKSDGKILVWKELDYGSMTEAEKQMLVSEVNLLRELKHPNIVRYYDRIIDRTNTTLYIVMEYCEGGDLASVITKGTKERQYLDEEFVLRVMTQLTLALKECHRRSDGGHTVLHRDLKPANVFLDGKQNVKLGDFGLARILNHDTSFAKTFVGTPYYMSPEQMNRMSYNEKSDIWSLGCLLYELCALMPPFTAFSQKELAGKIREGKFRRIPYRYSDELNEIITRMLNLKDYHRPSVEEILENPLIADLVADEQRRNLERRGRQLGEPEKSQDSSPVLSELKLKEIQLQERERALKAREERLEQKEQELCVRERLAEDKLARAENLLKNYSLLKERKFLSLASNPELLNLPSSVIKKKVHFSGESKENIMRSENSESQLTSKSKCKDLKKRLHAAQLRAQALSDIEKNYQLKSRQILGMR
# [15] = biological target: T6, Serine/threonine-protein kinase Nek2 (Homo sapiens); conditions: at 1 µM
# [16] = biological target: Serine/threonine-protein kinase Nek6 (Homo sapiens) (UniProt Q9HC98); conditions: at 0.1 µM
# [17] = biological target: Serine/threonine-protein kinase Nek6 (Homo sapiens) (UniProt Q9HC98); conditions: at 1 µM
# [18] = biological target: Serine/threonine-protein kinase Nek7 (Homo sapiens) (UniProt Q8TDX7); conditions: at 0.1 µM
# [19] = biological target: Serine/threonine-protein kinase Nek7 (Homo sapiens) (UniProt Q8TDX7); conditions: at 1 µM
# [20] = biological target: T7, Serine/threonine-protein kinase Nek9 (Homo sapiens) (UniProt Q8TD19); conditions: at 0.1 µM;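 further: reported value is the mean percent inhibition of NEK9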
# T7 sequence (whole entry): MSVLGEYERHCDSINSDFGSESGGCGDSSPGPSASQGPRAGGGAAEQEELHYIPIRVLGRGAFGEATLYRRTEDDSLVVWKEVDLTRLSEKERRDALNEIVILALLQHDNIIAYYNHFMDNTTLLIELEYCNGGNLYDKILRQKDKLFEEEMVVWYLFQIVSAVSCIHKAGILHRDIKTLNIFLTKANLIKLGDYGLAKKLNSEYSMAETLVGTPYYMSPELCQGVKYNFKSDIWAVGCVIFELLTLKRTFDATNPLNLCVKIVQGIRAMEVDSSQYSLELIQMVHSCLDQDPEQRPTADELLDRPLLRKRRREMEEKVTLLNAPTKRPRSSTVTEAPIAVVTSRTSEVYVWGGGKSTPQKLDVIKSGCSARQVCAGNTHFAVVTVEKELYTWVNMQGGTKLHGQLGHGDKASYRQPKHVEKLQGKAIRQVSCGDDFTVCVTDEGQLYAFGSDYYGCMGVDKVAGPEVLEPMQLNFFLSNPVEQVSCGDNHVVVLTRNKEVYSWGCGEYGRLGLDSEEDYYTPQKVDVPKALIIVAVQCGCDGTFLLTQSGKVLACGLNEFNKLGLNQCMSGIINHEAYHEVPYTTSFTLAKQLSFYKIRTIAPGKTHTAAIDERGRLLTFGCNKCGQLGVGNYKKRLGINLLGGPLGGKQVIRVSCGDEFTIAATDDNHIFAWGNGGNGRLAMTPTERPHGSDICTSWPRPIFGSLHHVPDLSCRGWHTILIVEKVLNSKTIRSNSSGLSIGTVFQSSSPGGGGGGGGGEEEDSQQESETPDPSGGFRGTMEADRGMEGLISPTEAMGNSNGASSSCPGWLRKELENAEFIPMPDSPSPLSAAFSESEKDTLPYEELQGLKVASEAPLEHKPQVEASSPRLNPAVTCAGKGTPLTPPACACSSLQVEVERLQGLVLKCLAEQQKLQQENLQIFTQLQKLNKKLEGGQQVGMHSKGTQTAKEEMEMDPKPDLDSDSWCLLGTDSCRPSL
# Sequence of Casein kinase II subunit alpha (Homo sapiens) (P68400 whole entry, looked up): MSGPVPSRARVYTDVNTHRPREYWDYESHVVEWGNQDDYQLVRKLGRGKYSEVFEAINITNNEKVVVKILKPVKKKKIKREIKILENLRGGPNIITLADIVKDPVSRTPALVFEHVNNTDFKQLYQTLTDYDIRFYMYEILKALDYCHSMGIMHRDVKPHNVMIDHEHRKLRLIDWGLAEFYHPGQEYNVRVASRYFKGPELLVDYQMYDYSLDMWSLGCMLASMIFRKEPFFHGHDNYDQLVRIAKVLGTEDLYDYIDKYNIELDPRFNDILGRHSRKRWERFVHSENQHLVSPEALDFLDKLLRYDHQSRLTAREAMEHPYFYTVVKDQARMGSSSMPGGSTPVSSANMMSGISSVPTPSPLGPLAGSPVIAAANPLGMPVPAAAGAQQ
# Sequence of Serine/threonine-protein kinase Nek6 (Homo sapiens) (Q9HC98 whole entry): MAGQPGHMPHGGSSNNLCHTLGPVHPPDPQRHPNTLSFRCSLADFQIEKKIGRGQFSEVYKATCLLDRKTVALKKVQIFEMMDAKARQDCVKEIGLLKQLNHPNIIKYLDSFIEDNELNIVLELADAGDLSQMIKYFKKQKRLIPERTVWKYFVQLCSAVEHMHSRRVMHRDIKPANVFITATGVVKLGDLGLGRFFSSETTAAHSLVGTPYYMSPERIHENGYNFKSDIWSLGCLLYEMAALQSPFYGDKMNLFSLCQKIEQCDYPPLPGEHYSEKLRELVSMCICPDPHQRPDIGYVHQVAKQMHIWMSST
# Sequence of Serine/threonine-protein kinase Nek7 (Homo sapiens) (Q8TDX7 whole entry, looked up): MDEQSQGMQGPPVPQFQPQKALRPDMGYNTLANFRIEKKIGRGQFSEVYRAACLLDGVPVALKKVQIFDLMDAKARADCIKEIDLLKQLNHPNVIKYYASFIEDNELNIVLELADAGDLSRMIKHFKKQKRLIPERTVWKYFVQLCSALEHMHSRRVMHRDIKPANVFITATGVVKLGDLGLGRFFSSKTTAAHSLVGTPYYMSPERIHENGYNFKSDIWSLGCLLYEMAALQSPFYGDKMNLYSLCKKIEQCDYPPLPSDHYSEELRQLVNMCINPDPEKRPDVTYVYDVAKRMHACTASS
# Sequence of Sphingosine kinase 1 (Homo sapiens) (Q9NYA1 whole entry): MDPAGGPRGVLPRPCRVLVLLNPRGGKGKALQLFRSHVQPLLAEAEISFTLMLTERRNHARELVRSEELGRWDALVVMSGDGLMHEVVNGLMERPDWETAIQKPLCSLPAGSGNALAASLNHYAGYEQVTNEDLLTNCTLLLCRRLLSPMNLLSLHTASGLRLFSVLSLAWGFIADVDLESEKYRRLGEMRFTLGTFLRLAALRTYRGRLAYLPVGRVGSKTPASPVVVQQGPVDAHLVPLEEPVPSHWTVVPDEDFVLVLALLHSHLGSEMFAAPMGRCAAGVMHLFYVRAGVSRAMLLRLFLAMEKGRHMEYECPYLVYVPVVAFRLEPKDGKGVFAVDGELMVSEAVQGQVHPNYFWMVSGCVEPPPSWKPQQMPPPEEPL
smiles,measurement,setting,value
CCS(=O)(=O)c1ccc(OC)c(Nc2ncc(-c3cccc(OC)c3)o2)c1,inhibition,[1],1.37%
same,inhibition,[2],0%
same,inhibition,[3],-2%
same,inhibition,[4],5.03%
same,inhibition,[5],29.3%
same,inhibition,[6],5.66%
same,inhibition,[7],-4.47%
same,inhibition,[8],3.95%
same,inhibition,[9],1.16%
same,inhibition,[10],0.74%
same,inhibition,[11],4.13%
same,inhibition,[12],0.44%
same,inhibition,[13],1.45%
same,inhibition,[14],2.73%
same,inhibition,[15],2.94%
same,inhibition,[16],-1.47%
same,inhibition,[17],0.87%
same,inhibition,[18],2.84%
same,inhibition,[19],2.42%
same,inhibition,[20],4.19%
